HPGD inh: qHTS Assay for Inhibitors of HPGD (15-Hydroxyprostaglandin Dehydrogenase). 15-hydroxyprostaglandin dehydrogenase [NAD(+)] (Homo sapiens), P15428. purified HPGD, NADH fluorescence kinetic, PGE2 substrate. Potency, µM, for inactives: at the highest dose activity change, negative = inhibition, usual class: inhibitors. 150,000 tested, 4.3% active; also: potency is read from the fitted curve at half-maximal effect
Target sequence (P15428 whole entry, looked up): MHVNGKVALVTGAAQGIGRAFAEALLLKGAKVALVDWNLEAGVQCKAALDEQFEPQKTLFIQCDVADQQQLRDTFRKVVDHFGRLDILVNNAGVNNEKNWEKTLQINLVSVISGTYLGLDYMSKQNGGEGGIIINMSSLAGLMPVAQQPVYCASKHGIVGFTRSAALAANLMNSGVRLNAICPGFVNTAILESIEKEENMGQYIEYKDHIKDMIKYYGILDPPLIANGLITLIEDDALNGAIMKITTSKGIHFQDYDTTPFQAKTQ
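NADH formation kinetics: reaction with 30 uM PGE2 and 1 mM NAD+ (final), 20 nM enzyme, Tris-HCl pH 8 with Tween 20, after 15 min compound preincubation at room temperature. Fluorescence change, last versus first of five reads.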
ALDH1A1 inh: qHTS Assay for Inhibitors of Aldehyde Dehydrogenase 1 (ALDH1A1). Aldehyde dehydrogenase 1A1 (Homo sapiens), P00352. Purified ALDH1A1, NADH fluorescence, propionaldehyde substrate. Potency, µM (highest dose often 75.3 µM), inactives show top-dose activity, negative = inhibition, hits mostly inhibitors. 220,000 tested, 7.3% active. AID 1030, 2008;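 also: potency is read from the fitted curve at half-maximal effect; plate controls were no enzyme wells and a reference inhibitor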
PNC inhibitor: High Content Assay for Compounds that inhibit the Assembly of the Perinucleolar Compartment; PC3M PTB-GFP, PNC prevalence imaging, 16 h; hits give low values; activity change (PNC), negative = inhibition, % at 10 µM; 140,000 tested, 3.1% active;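 active = readout at or below -70, meaning at least 70% loss of cells showing the perinucleolar compartment, a nuclear body marking cancer cells; inconclusive = readout between -30 and a set limit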;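 also: plate controls were DMSO wells for no effect and camptothecin positive control wells for full effect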
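Compounds are pinned in duplicate onto adhered PC3M cells stably expressing GFP-tagged PTB and incubated 16 h at 37 C. Cells are then fixed, nuclei stained with Hoechst, and PNC-positive cells counted.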
Active calls of the source: *; ? = inconclusive; nt = no result given; [ ] = remark or other dose. The list is not random: actives were taken first. Their share in the collection is about 11%. Unless noted, calls follow the shape of the dose curve; as a rule, active = well fitted inhibition curve with a large enough effect (not every such curve was filed as active); inconclusive = small, poorly fitted or top-dose-only effect, or another doubt; inactive = no such curve, though single readings can be large or run the other way. Unless noted, % is scaled to controls: 0 for no effect and ±100 for the full control effect.

SMILES | HPGD inh | ALDH1A1 inh | PNC inhibitor
O=C1c2ccccc2C(=O)c2c1ccc1c(=O)n(-c3ccccc3)[nH]c21 | -4.6% | 1.5% | ?
Cc1ccc(Oc2ccccc2/C=N/O)cc1 | -28.8% | -0.4% | 13.6
O=C(N/N=C/C=C\c1ccccc1[N+](=O)[O-])c1ccccn1 | -24.8% | -13.3% | 33.7
COC(=O)c1c(S(C)(=O)=O)nc(-c2ccccc2)[nH]c1=O | -7.6% | 3.0% | 11.3
CN(Cc1cccc2cnccc12)C(=O)CCc1nnc(CCc2ccccc2)o1 | nt | 28.2µM* | nt
Nc1nc(-c2ccc([N+](=O)[O-])cc2)cs1 | nt | -6.3% | 55.5
Cc1ccc(Cl)cc1NC(=O)CC1NCCNC1=O (stereo not drawn) | -9.8% | 8.6% | 48.8
Cc1cccc(-c2noc(-c3ccoc3C)n2)c1 | nt | -0.1% | nt
CN(C)NC1CC(=O)N(c2ccccc2)C1=O (stereo not drawn) | nt | -11.0% | nt
C[C@@H]1NC(=O)[C@H](CCC(N)=O)NC(=O)c2cc([N+](=O)[O-])cc(I)c2NCC[C@@H](C(N)=O)NC1=O | -9.9% | -4.8% | 30.2
COc1ccc(S(=O)(=O)NCC2CCCN(C(=O)C3CCCC3)C2)cc1 (stereo not drawn) | nt | 3.55µM* | nt
COc1cccc(-c2csc(N3CCN(C(=O)Nc4ccccc4Cl)CC3)n2)c1 | nt | 22.4µM* | nt
CCOC(=O)C1CCCN(S(=O)(=O)c2ccc(S(=O)(=O)N(CC)CC)cc2)C1 (stereo not drawn) | nt | -7.9% | nt
COc1ccc(Cn2nnnc2C(c2ccccc2Cl)N2CCC(C(N)=O)CC2)cc1 (stereo not drawn) | -16.0% | -0.6% | -27.4
COc1ccc(OC)c(N(CC(=O)Nc2ccccc2C(=O)NCc2ccco2)S(C)(=O)=O)c1 | -12.8% | ? | -15.1
C/C(=N\Nc1cccc2cccnc12)c1ccc(N)cc1 | nt | 8.91µM* | nt
COc1ccc2cc(CN(Cc3ccco3)Cc3nnnn3C3CCCCC3)c(=O)[nH]c2c1 | -10.8% | 7.94µM* | 4.4
CCN1CCCC1CNC(=O)C1c2cc(OC)c(OC)cc2C(=O)N(C)C1c1cccnc1 (stereo not drawn) | -6.5% | 6.0% | 6.5
Cc1cccc2nc(CSc3nc4ccccc4o3)cn12 | -4.4% | ? | -6.3
Cc1ccc(S(=O)(=O)N[C@H](C(=O)O)C(C)C)cc1 | -0.3% | 8.2%[13.5 µM] | nt
O=S(=O)(c1ccc(Cl)cc1)N1CCSC1c1ccco1 (stereo not drawn) | -3.8% | ? | -27.0
CCn1nc(CC(=O)O)c2ccccc2c1=O | nt | 2.7% | nt
O=C1CC(N2CCN(c3ccccc3Cl)CC2)C(=O)N1c1ccccc1 (stereo not drawn) | -12.8% | 25.1µM* | -11.5
Nn1c(Cc2cccc3ccccc23)nnc1SCc1c(F)cccc1Cl | 22.4µM* | 2.7% | -22.7
Cc1ccc(OCC(=O)NC2CC(C)(C)NC(C)(C)C2)c(C)c1 | nt | 5.6% | nt
SMILES | HPGD inh | ALDH1A1 inh | PNC inhibitor
O=C(NCc1ccc2c(c1)OCO2)C(=O)Nc1ccccc1 | nt | 14.3% | nt
Cn1c(=O)c2[nH]c([C@@H]3CC(=O)C[C@H](c4nc5c([nH]4)c(=O)n(C)c(=O)n5C)N3)nc2n(C)c1=O | -11.9% | 3.2%[13.5 µM] | nt
O=C(CN1CCSC1=NCc1ccccc1)c1ccc(Cl)cc1 | -29.1% | 0.4% | 3.4
N#Cc1c(N)oc(-c2ccc3c(c2)OCO3)c1-c1ccc2c(c1)OCO2 | ? | ? | 0.1
Cc1ccc(C(C(=O)NCCc2ccccc2)N(C(=O)c2csnn2)C2CC2)o1 (stereo not drawn) | -3.9% | ? | 12.0
O=C(c1ccc2c(c1)OCCO2)N1CCN(Cc2ccccc2)CC1 | -4.6% | ? | 64.9
CCCCC(Sc1nc(N)c(NC(=O)c2ccc(OC)cc2)c(=O)[nH]1)C(=O)O (stereo not drawn) | nt | 8.0% | nt
Cc1csc(NC(=O)Cc2nn(C)c(=O)c3ccccc23)n1 | -8.0% | 7.3% | 31.7
CC1(C)CC(=O)C(C(C2=C(O)CC(C)(C)CC2=O)c2ccc(Cl)c([N+](=O)[O-])c2)C(=O)C1 (stereo not drawn) | nt | -1.5% | nt
N#Cc1c(-c2ccccc2)c(-c2ccccc2)n(Cc2ccco2)c1NC(=O)c1cccs1 | nt | -0.6% | ?
COC(=O)c1ccc(Sc2ccccc2NS(=O)(=O)c2ccc(C)cc2)nc1 | -0.3% | 28.2µM* | 34.9
CCOC(=O)CN1C(=O)S/C(=C/c2cc(C)n(-c3ccccn3)c2C)C1=O | -2.4% | ? | -21.5
C=CC[C@@H]1C=C[C@H](Oc2ccc(C)cc2)[C@H](COC(=O)NCc2cccc3ccccc23)O1 | nt | -3.9%[13.5 µM] | nt
O=C(Cc1ccccc1)N1CCN(C(=O)c2cccs2)CC1 | -9.7% | -3.7% | 31.4
CC(=O)c1cc(CC=C(C)C)c(O)cc1O | 12.6µM* | -0.3% | 34.5
CC(C)N1CCc2c(sc(NC(=S)NC(=O)c3ccccc3)c2C#N)C1 | ? | 12.6µM* | ?
Cc1cccc2cc(C(c3nnnn3CC3CCCO3)N3CCc4ccccc4C3)c(=O)[nH]c12 (stereo not drawn) | -23.6% | 12.6µM* | 22.3
CCOC(=O)/C(C#N)=C\C1=C(N2CCCC2)CC(C)(C)OC1 | -21.5% | 14.1µM* | 8.0
Cn1c(=O)c2c(n3cnnc13)-c1ccccc1CC21CCCC1 | -11.3% | 11.2µM* | 8.8
O=C(c1ccc(COc2ccccc2Cl)o1)N1CCCC1 | -24.1% | -6.8% | ?
Cc1cc(OC(=O)CNC(=O)OC(C)(C)C)c2c(C)cc(=O)oc2c1 | 17.8µM* | 15.8µM* | 16.5
COc1ccc(/C=C/c2nnc(NC(=O)CSc3ccc(Cl)cc3)s2)cc1 | ? | ? | 20.7
c1ccc(OCc2nnc3sc(-c4cccs4)nn23)cc1 | 8.91µM* | 3.55µM* | ?
CCOC(=O)COc1ccc(S(=O)(=O)Nc2cccc(SC)c2)cc1 | -7.2% | 2.2% | -0.3
Cc1ccccc1CSc1nnc(C)n1N | -6.3% | 6.0% | 13.2
SMILES | HPGD inh | ALDH1A1 inh | PNC inhibitor
CCn1c(SCC(=O)NCc2ccc3c(c2)OCO3)nnc1-c1c[nH]c2ccccc12 | -5.2% | 5.2% | -27.0
CCn1c(SCC(=O)Nc2sc3c(c2C#N)CCCC3)nnc1-c1ccncc1 | -8.6% | 17.8µM* | 2.1
CO[C@@H]1COC(=O)C/C=C\[C@H](C)COC(=O)[C@H](Cc2ccccc2)NC(=O)C/C=C\[C@H]1C | nt | -6.2%[13.5 µM] | nt
O=C1CC(N2CCOCC2)C(=O)N1c1ccccc1Cl (stereo not drawn) | -8.7% | ? | -94.0*
O=C(COC(=O)Cc1ccsc1)NCC1CCCCC1 | -3.4% | ? | -89.7*
Cc1ccc(Nc2nc(CSc3nnnn3C)cs2)cc1 | -17.4% | ? | -7.0
COc1ccccc1N1CCN(S(=O)(=O)Cc2ccccc2Cl)CC1 | -12.8% | -4.6% | ?
O=C(Nc1ccc(Cl)cc1)N1CCN(c2ccc3nnc(-c4ccc(F)cc4)n3n2)CC1 | ? | 28.2µM* | -2.5
Cn1cccc1Cc1nnc(SCC(=O)NCCc2ccccc2)n1C | nt | 2.1% | nt
COc1ccc(Cc2nnc(N)s2)cc1OC | 31.6µM* | 28.2µM* | 36.4
CCCC(=O)c1c(C)c2ccccc2n1C | -14.5% | -7.7% | -13.7
